{
  "source": "PubChem BioAssay (NCI)",
  "note": "The panel holds about 83,000 compounds, 20% with a hit somewhere; the sample as a whole holds those more often.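 Activity criterion: percent growth below 10, measured after cells in 96-well plates were exposed to a single compound concentration for 48 hours.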 Unmarked numbers belong to inactive results. Active and inactive are the calls of the source.",
  "data": [
    {"test_system": "HL-60(TB) leukemia", "assay": "NCI-60 one-dose screen, 48 h (100 = growth as untreated, 0 = no growth, -100 = all killed)", "settings": "10 µM unless noted", "values": [
      {"smiles": "O=C(CCCSc1nc(-c2ccccc2)cc(-c2ccc(Cl)cc2)n1)NO", "growth": "-15.8% (active)"},
      {"smiles": "CCc1ccc(C(=Nc2ccc(N(C)C(=O)CN3CCN(C)CC3)cc2)c2c(O)[nH]c3ccc(C(=O)OC)cc23)cc1", "growth": "-67% (active)"},
      {"smiles": "COc1ccc(C2CC(c3ccc(-c4ccccc4)cc3)=NN2c2ccc(S(N)(=O)=O)cc2)cc1", "note": "(centres undefined)", "growth": "69.4%"},
      {"smiles": "O=C1/C(=C/c2ccc([N+](=O)[O-])cc2)COc2ccc(O)cc21", "growth": "50.9%"},
      {"smiles": "O=C(O)C1(Cc2cccc(Nc3nccs3)n2)CCC(Oc2cccc(Cl)c2F)CC1", "note": "(centres undefined)", "growth": "50.7%"},
      {"smiles": "COc1cc(/C=C2\\SC(=S)N(/C=C/c3nc4ccccc4[nH]c3=O)C2=O)cc(OC)c1OC", "growth": "70%"},
      {"smiles": "CN(C)c1ccc(/C=N/NC(=O)CSc2nc3sc4c(c3c(=O)n2-c2ccccc2)CCCCC4)cc1", "growth": "86.8%"},
      {"smiles": "CCCCn1c(=O)c(-c2cc(-c3ccc(Cl)cc3)nc(-c3ccc(Cl)cc3)c2)cc2cc(C)ccc21", "growth": "100%"},
      {"smiles": "Cc1ccc2c(=O)cc(C(=O)Nc3sc4c(c3C(=O)NCc3cccnc3)CCCC4)oc2c1C", "growth": "88.3%"},
      {"smiles": "O=C1/C(=C\\c2ccc(Br)cc2)CN(C(=O)c2ccccc2F)C/C1=C\\c1ccc(Br)cc1", "growth": "33.6%"},
      {"smiles": "Cn1ccnc1C(=O)/C=C/c1ccc(C(=O)Nc2ccc(Cl)cc2)cc1", "growth": "-16.9% (active)"},
      {"smiles": "CO[C@H]1C[C@@H]2CC[C@@H](C)[C@@](O)(O2)C(=O)C(=O)N2CCCC[C@H]2C(=O)O[C@H]([C@H](C)C[C@@H]2CC[C@@H](O)[C@H](OC)C2)CC(=O)[C@H](C)/C=C(\\C)[C@@H](O)[C@@H](OC)C(=O)[C@H](C)C[C@H](C)\\C=C/C=C/C=C/1C", "growth": "16.5%"},
      {"smiles": "O=C(NCCCO)c1cc(Cl)ccc1O", "growth": "-13.5% (active)"},
      {"smiles": "CN(C(=S)S(=O)(=O)C12CC3CC(CC(C3)C1)C2)c1ccccc1", "growth": "11.5%"},
      {"smiles": "CCNC(=O)Oc1ccc(/C(=C(/C)Cc2ccc(OC)cc2)c2ccc(OCCN(CC)CC)cc2)cc1", "growth": "34.1%"},
      {"smiles": "C[N+](C)=c1ccc2nc3c(cc(NCCCNc4cc5oc6cc(=[N+](C)C)ccc-6nc5c5ccccc45)c4ccccc43)oc-2c1", "growth": "-7.2% (active)"},
      {"smiles": "CC1=CC(C)(C)NC(=S)N1c1ccc(S(=O)(=O)O)c2cccc(S(=O)(=O)O)c12", "growth": "106%"},
      {"smiles": "CCn1cc(CNc2ccc(C(=O)Nc3cc4cc(OC)c(OC)cc4c(C)n3)cc2)c(C)n1", "growth": "0.232% (active)"},
      {"smiles": "CCCN=C1NC(=O)/C(=C/c2nc(-c3ccc(OC)cc3)n3ccccc23)S1", "growth": "79.8%"},
      {"smiles": "O=C(Nc1c(Cl)cccc1Cl)Oc1cccc2cccnc12", "growth": "-5.41% [100 µM] (active)"},
      {"smiles": "Cc1ccccc1-n1nnc(C(=O)Nc2nc3ccc(F)cc3s2)c1C", "growth": "1.12% (active)"},
      {"smiles": "COc1cc2ncnc(Nc3ccc(S(=O)(=O)Nc4nccs4)cc3)c2cc1OCCCN1CCCC1", "growth": "109%"},
      {"smiles": "Nc1ccc(-c2ccc(N)c(Br)c2)cc1Br", "growth": "7.99% (active)"},
      {"smiles": "CCCCc1ccc(NC(=O)C(F)(F)F)cc1", "growth": "71.2%"},
      {"smiles": "Cc1ccccc1-c1cc(Cc2ccccc2O)c(=O)[nH]n1", "growth": "84.1%"},
      {"smiles": "COC(=O)[C@]12CC[C@@H](C)[C@H](C)[C@@H]1C1=CC[C@@H]3[C@@]4(C)C(C=O)=C[C@@](C)(COC(=O)c5ccco5)[C@@H]4C(=O)C[C@@]3(C)[C@]1(C)CC2", "growth": "10.1%"},
      {"smiles": "C/C(=C\\c1cnc(C)s1)[C@@H]1C[C@@H]2O[C@@H]2CCC[C@H](C)[C@H](O)[C@@H](C)C(=O)C(C)(C)[C@@H](O)CC(=O)O1", "growth": "0.639% (active)"},
      {"smiles": "COc1cc(-c2nc(N=Nc3c(O)[nH]c4ccc(Br)cc34)[nH]c(=O)c2C#N)cc(OC)c1OC", "growth": "101%"},
      {"smiles": "CN1CCN(c2ccc(NC3=C(Cl)C(=O)c4ncccc4C3=O)cc2C#N)CC1", "growth": "-26.3% (active)"},
      {"smiles": "COC(=O)c1cc2c(=O)[nH]cc3c2c(n1)CCC3", "growth": "74.6%"},
      {"smiles": "COc1cc(Nc2ncccc2NC(=O)c2cn(Cc3cccc(Oc4ccccc4)c3)nn2)cc(OC)c1", "growth": "64.6%"},
      {"smiles": "CCCCN1CCCn2c1nc1c2c(=O)n(CCC)c(=O)n1CCC", "growth": "109%"},
      {"smiles": "Nc1nc2c(c3ncccc13)C(c1ccccc1)Cc1ncccc1-2", "note": "(centres undefined)", "growth": "65.9%"},
      {"smiles": "Clc1ccc(N/N=C(/c2ccccc2)c2ccccn2)nc1", "growth": "3.11% (active)"}
    ]}
  ]
}
